Experiments:
Conditions in all cases: concentration: 1 μM, replicates: in singlicate; n = 1
[1] = system: T1, MRCKB
T1 construct: gene CDC42BPB

[2] = system: MST1R
[3] = system: T2, MST1
T2 construct: gene STK4

[4] = system: T3, MST2
T3 construct: gene STK3

[5] = system: T4, MST3
T4 construct: gene STK24

[6] = system: MST4
[7] = system: MTOR
[8] = system: MUSK
[9] = system: MYLK2
[10] = system: MYLK4
[11] = system: MYLK
[12] = system: MYO3A
[13] = system: MYO3B
[14] = system: T5, NDR1
T5 construct: gene STK38

[15] = system: NDR2
[16] = system: NEK10
[17] = system: NEK11
[18] = system: NEK1
[19] = system: NEK2
[20] = system: NEK3
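Also: KINOMEscan kinase panel screen.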

Row | SMILES | %Inh [1] | %Inh [2] | %Inh [3] | %Inh [4] | %Inh [5] | %Inh [6] | %Inh [7] | %Inh [8] | %Inh [9] | %Inh [10] | %Inh [11] | %Inh [12] | %Inh [13] | %Inh [14] | %Inh [15] | %Inh [16] | %Inh [17] | %Inh [18] | %Inh [19] | %Inh [20]
1 | COc1ccc(CNC(=O)NC2CCN(c3ccnc(Nc4ccc(F)cc4)n3)C2)cc1 (centres unmarked) [GSK1379706] | 12% | 41% | 0% | 9% | 6% | 0% | 28% | 4% | 6% | 17% | 9% | 42% | 0% | 28% | 50% | 25% | 43% | 17% | 16% | 13%
2 | COc1cc2nccc(Nc3ccc(OCc4ccc(NC(C)=O)cc4)cc3)c2cc1OC.Cl [GW440135] | 0% | 12% | 0% | 20% | 0% | 1% | 15% | 3% | 0% | 0% | 13% | 20% | 0% | 0% | 0% | 12% | 0% | 0% | 0% | 0%
3 | COc1cc2ncn(-c3cc(OCc4ccncc4Br)c(C(N)=O)s3)c2cc1OC [GW854278] | 0% | 74% | 0% | 23% | 34% | 24% | 9% | 4% | 0% | 70% | 72% | 0% | 9% | 0% | 17% | 0% | 0% | 0% | 33% | 29%
4 | OCCCNc1nccc(-c2c(-c3cccc(C(F)(F)F)c3)nn3cc(C(F)(F)F)ccc23)n1 [GW630813] | 0% | 17% | 9% | 0% | 25% | 0% | 1% | 0% | 0% | 0% | 10% | 43% | 0% | 9% | 18% | 0% | 5% | 0% | 0% | 0%
5 | CN(C)c1cc(-c2ccc3c(N)n[nH]c3c2)nc(N)n1 [GSK2219329] | 0% | 18% | 1% | 0% | 5% | 0% | 1% | 0% | 9% | 0% | 0% | 11% | 0% | 17% | 0% | 0% | 0% | 0% | 0% | 0%
6 | COc1cc2ncn(-c3cc(OCc4ccc(S(C)(=O)=O)cc4)c(C(N)=O)s3)c2cc1OC [GW869979] | 0% | 0% | 0% | 44% | 7% | 14% | 6% | 0% | 0% | 8% | 46% | 0% | 0% | 25% | 4% | 29% | 14% | 0% | 0% | 14%
7 | CCc1nc(-c2cccc(C)c2)c(-c2ccncc2)s1 | 0% | 0% | 0% | 8% | 8% | 0% | 34% | 5% | 5% | 0% | 12% | 4% | 15% | 40% | 0% | 3% | 0% | 0% | 0% | 28%
8 | CN1C(=O)C(Nc2ccccc2)=C(c2ccccc2)C1=O [SB-300079] | 0% | 0% | 0% | 0% | 0% | 0% | 26% | 0% | 5% | 28% | 0% | 0% | 0% | 39% | 0% | 7% | 4% | 0% | 0% | 21%
9 | Nc1ncnc2c1ncn2-c1cccc2ccccc12 [SKF-97184] | 0% | 6% | 7% | 0% | 0% | 0% | 28% | 0% | 0% | 4% | 0% | 0% | 27% | 29% | 4% | 0% | 27% | 11% | 0% | 31%
10 | Nc1n[nH]c2nnc(-c3ccccc3)c(-c3ccccc3)c12 [GW554060] | 0% | 40% | 0% | 0% | 0% | 0% | 12% | 20% | 0% | 1% | 16% | 0% | 0% | 9% | 10% | 9% | 5% | 0% | 0% | 4%
11 | CCc1ccc(-c2ccc3c(c2)-c2nn(C)cc2S(=O)(=O)N3C)cc1 | 0% | 0% | 0% | 0% | 0% | 0% | 23% | 1% | 0% | 6% | 3% | 96.5% | 0% | 19% | 0% | 0% | 0% | 0% | 0% | 36%
12 | Nc1ncnc2c1ncn2-c1ccc(Cl)cc1 [AH2635] | 0% | 17% | 2% | 0% | 0% | 0% | 11% | 0% | 14% | 8% | 0% | 49% | 0% | 0% | 31% | 27% | 0% | 0% | 0% | 0%
13 | COc1cc2ncn(-c3cc(OCCCc4ccccc4)c(C(N)=O)s3)c2cc1OC [GSK205189] | 0% | 14% | 0% | 0% | 11% | 0% | 1% | 50% | 8% | 65% | 23% | 3% | 0% | 0% | 0% | 0% | 0% | 0% | 36% | 0%
14 | COc1ccc(-n2cnc3c(N)ncnc32)cc1 [SKF-97236] | 1% | 0% | 24% | 13% | 6% | 0% | 16% | 12% | 52% | 0% | 0% | 4% | 0% | 3% | 0% | 40% | 3% | 0% | 0% | 0%
15 | C[C@@H]1CC[C@H](C(=O)NC2CCCCC2)CN1c1cc(-c2ccc3c(N)n[nH]c3c2)nc(N)n1 [GSK2291363] | 15% | 50% | 12% | 0% | 14% | 0% | 18% | 21% | 11% | 23% | 52% | 36% | 0% | 14% | 7% | 29% | 0% | 10% | 0% | 12%
16 | CCn1c(-c2nonc2N)nc2ccccc21 [SB-693162/GW549034] | 0% | 0% | 0% | 34% | 11% | 0% | 0% | 42% | 0% | 0% | 48% | 0% | 18% | 37% | 23% | 12% | 25% | 0% | 0% | 0%
17 | Cc1nn2c(=O)cc(N3CCOCC3)nc2n1Cc1cccc(Cl)c1Cl [GSK2342769] | 0% | 13% | 0% | 4% | 0% | 0% | 45% | 18% | 0% | 4% | 16% | 0% | 0% | 0% | 0% | 0% | 0% | 0% | 2% | 0%
18 | COC(=O)c1c(-c2ccccc2)c2cc(Br)ccc2c(=O)n1Cc1ccc(S(C)(=O)=O)cc1 | 0% | 43% | 10% | 32% | 5% | 0% | 28% | 7% | 0% | 2% | 20% | 26% | 0% | 7% | 19% | 0% | 0% | 0% | 10% | 21%
19 | Nc1nc(N)c2nc(-c3ccccc3)[nH]c2n1 [SKF-12778] | 0% | 0% | 4% | 32% | 13% | 10% | 26% | 18% | 2% | 1% | 0% | 0% | 19% | 33% | 0% | 58% | 13% | 0% | 0% | 0%
20 | Cl.NS(=O)(=O)c1cccc(Nc2cc(-c3ccc(F)cc3)n[nH]2)c1 [GW824645] | 0% | 0% | 29% | 14% | 0% | 9% | 39% | 0% | 9% | 12% | 0% | 0% | 0% | 47% | 5% | 8% | 0% | 0% | 0% | 14%
21 | O=C1NC(=O)C(c2ccccc2)=C1Nc1cccc(O)c1 [SB-390534] | 0% | 20% | 7% | 24% | 0% | 9% | 0% | 8% | 16% | 15% | 37% | 17% | 21% | 0% | 0% | 0% | 16% | 0% | 16% | 30%
22 | O=C(Nc1n[nH]c2nc(-c3ccccc3)c(Cl)cc12)C1CC1 [SB-734909] | 6% | 0% | 12% | 50% | 0% | 37% | 19% | 19% | 93.2% | 33% | 37% | 0% | 12% | 8% | 0% | 0% | 11% | 0% | 0% | 33%

From PMC5540273 (PLoS ONE, 2017)
